# Test results taken from the supplement of paper PMC12297408.
# Values joined by “and” are separate entries in the source; they are usually repeats but may differ in a detail not shown here. Equal entries are not always repeated. Structures can show the parent of a compound that is named as a salt. Values without a mark were called inactive.
# System: Plasmodium falciparum NF54/iGP1_RE9H ulg8 stage V gametocytes
# Experiment: gametocyte viability (luciferase signal relative to DMSO control) (% of DMSO control); higher = less gametocytocidal activity, active = 50 or less
# Settings: exposure time: 72 h
# Method in brief: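 Compounds from 10 mM DMSO stocks were spotted at nanolitre scale into 96-well plates, and day-12 stage V NF54/iGP1_RE9Hulg8 gametocytes (~2.5% gametocytemia, 3% hematocrit; medium with 0.5% Albumax II) were added to reach 10 µM or 1 µM, one well per concentration. The plates were kept at 37 °C for 72 h. Luminescence was then read on an IVIS Lumina II after mixing 90 µl of culture with 10 µl D-luciferin (30 mg/ml). Viability values are relative to the plate's mean DMSO vehicle signal.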
SMILES,gametocyte viability (concentration: 1 µM),gametocyte viability (concentration: 10 µM)
Cc1cc(Nc2nc(N[C@@H](C)c3ncc(F)cn3)ncc2Cl)[nH]n1,97.5,95.5
CNC(=O)c1cc(Oc2ccc(NC(=O)Nc3cc(C(C)(C)C)nn3-c3ccc4ncccc4c3)c(F)c2)ccn1 [DCC-2036 (Rebastinib)],103,107
Cn1cc(-c2cnn3c(N)c(Br)c([C@@H]4CCCNC4)nc23)cn1,114,85.8
Cc1cnc(NC(=O)Nc2cc(Br)c(C)cc2OC[C@@H]2CNCCO2)cn1,102,113
C=CC(=O)N1CCC[C@@H](n2nc(-c3ccc(Oc4ccccc4)cc3)c3c(N)ncnc32)C1,106,104
CNC(=O)Nc1ccc(-c2nc(N3CC4CCC(C3)O4)c3cnn(C4CCC5(CC4)OCCO5)c3n2)cc1,103,108
Cc1ccc(NC(=O)c2ccc(CN3CCN(C)CC3)cc2)cc1Nc1nccc(-c2cccnc2)n1 [Imatinib (Gleevec)],104,110
Clc1ccc(Nc2nnc(Cc3ccncc3)c3ccccc23)cc1 [Vatalanib dihydrochloride (PTK787)],111,115
N#CC(=C(/N)Sc1ccccc1N)/C(C#N)=C(\N)Sc1ccccc1N,94.3,95.9
Cc1ccc(-c2nn(C(C)(C)C)c3ncnc(N)c23)cc1,103,105
OCCn1cc(-c2ccc3c(c2)CC/C3=N\O)c(-c2ccncc2)n1,88.7,99.6
Oc1cccc(-c2nc(N3CCOCC3)c3oc4ncccc4c3n2)c1,115,111
COc1cc(C=C(C#N)C(N)=O)cc(CSc2nc3ccccc3s2)c1O,111,113
N#CC(=Cc1ccc(O)c(O)c1)C(=O)NCc1ccccc1,95.7,101
N#C/C(=C\c1cc(Cl)cc(Cl)c1)c1cccnc1,98.1,101
CC(C)c1cnc(NC(=O)Cc2ccccc2)s1,94.5,92

SMILES,gametocyte viability (concentration: 1 µM),gametocyte viability (concentration: 10 µM)
O=C1NC(=O)/C(=C\c2ccc3nccnc3c2)S1,94.4,101
COCc1cc(O)c(O)c(O)c1-c1c(COC)cc(O)c(O)c1O,104,92.3
C[C@@H](N)[C@H]1CC[C@H](C(=O)Nc2ccncc2)CC1,107 and 110,107 and 111
Cn1cc(C2=C(c3ccc(Cl)cc3Cl)C(=O)NC2=O)c2ccccc21,97.8,112
CNCCNS(=O)(=O)c1cccc2cnccc12,104,108
Cc1cc(C(=O)NOCCO)c(Nc2ccc(I)cc2F)n(C)c1=O,90.8,92.8
NC1(c2ccc(-c3nc4ccn5c(=O)[nH]nc5c4cc3-c3ccccc3)cc2)CCC1 [MK-2206 dihydrochloride],97.5,63.9
COc1cc(Nc2c(C#N)cnc3cc(OCCCN4CCN(C)CC4)c(OC)cc23)c(Cl)cc1Cl [Bosutinib (SKI-606)],86.4,98.1
C[C@@H](Oc1cc(-c2cnn(C3CCNCC3)c2)cnc1N)c1c(Cl)ccc(F)c1Cl,88.7,30.2 (active)
CC1(C)CNc2cc(NC(=O)c3cccnc3NCc3ccncc3)ccc21 [Motesanib Diphosphate],97,97.4
COc1cc2/c(=N/c3ccc(Br)cc3F)nc[nH]c2cc1OCC1CCN(C)CC1 [Vandetanib (Zactima)],88.8,108
FC(F)c1nc2ccccc2n1-c1nc(N2CCOCC2)nc(N2CCOCC2)n1,98.5,108
CCS(=O)(=O)Nc1ccc2[nH]c(O)c(C(=Nc3ccc(CN4CCCCC4)cc3)c3ccccc3)c2c1 [Hesperadin],110,108
O=C(NOC[C@H](O)CO)c1ccc(F)c(F)c1Nc1ccc(I)cc1F,114,110
Cc1c(NC(=O)OC[C@@H]2COCCN2)cn2ncnc(Nc3ccc4c(cnn4Cc4cccc(F)c4)c3)c12,85.8,96
